# Assay results reported in PubChem BioAssay (Tox21).
# Values joined by “and” are separate entries in the source; they are usually repeats but may differ in a detail not shown here. Equal entries are not always repeated. Inconclusive results are not listed. Where a call stands in place of a potency, no number is given. A structure can be active in one record and inactive in another. Active and inactive are the calls of the source. Unless noted, the call rests on the fitted dose curve; in most records, active means well fitted curve in the direction sought with a large enough effect in the repeat runs; inconclusive means weak or mixed curves; inactive means no such curve, though single readings can be large; an effect the other way counts as inactive or inconclusive.
# Legend:
# [1] = qHTS assay to identify small molecule agonists of the hypoxia (HIF-1) signaling pathway - cell viability counter screen (AID 1224844; calls by dose curve; further: nearly all actives have a fitted effect of over 50% in size; further: potency means the concentration at half of the fitted maximal effect)
# Procedure, shortened: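 Cells (HRE-bla ME-180, 2,000 per well) sat 5 hrs at 37C, got compound for 17 hrs, were read for CCF4-AM FRET, and were finally lysed with CellTiter-Glo for a 30 min room-temperature luminescence read.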
# [2] = qHTS assay to identify small molecule agonists of H2AX (AID 1224845; active means well fitted activation curve with a large enough effect in the signal ratio in the repeat runs, not every such curve was filed as active; the % refers to the signal ratio)
# Procedure, shortened: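 Phospho-H2AX Ser139 measured by HTRF (ex 320 nm; em 665 and 620 nm) after 24 hr antibody incubation. Compounds, 15 concentrations, 0.76% DMSO, were applied to CHO-K1 cells for 3hr at 37C before lysis.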
# [3] = qHTS assay to identify small molecule agonists of the hypoxia (HIF-1) signaling pathway (AID 1224846; active means well fitted activation curve with a large enough effect in the signal ratio in the repeat runs, not every such curve was filed as active; the % refers to the signal ratio)
# Procedure, shortened: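 A low-serum medium (0.5% dialyzed FBS) holding 2,000 HRE-bla ME-180 cells per well is preincubated for 5 hrs, dosed with compounds by pintool, and kept a further 17 hrs at 37C, 5% CO2 before CCF4-AM FRET detection of beta-lactamase.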
# [4] = qHTS assay to identify small molecule agonists of H2AX - cell viability counter screen (AID 1224847; calls by dose curve;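 further: wild-type CHO-K1 cells; top concentration of the series differs between compounds; nearly all actives have a fitted effect of over 30% in size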)
# Procedure, shortened: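 Cells plated first: CHO-K1, 1000 per well in 10% FBS medium, incubated overnight at 37C. Then 15-point compound titration added (final DMSO 0.76%) for 3 hr. Finally CellTiter-Glo added and luminescence read.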
# [5] = qHTS assay to identify small molecule antagonists of the estrogen related receptor (ERR) signaling pathway from Tox21 library (AID 1224848); further: nearly all actives have a fitted effect of over 50% in size
# Procedure, shortened: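 Reading was by luminescence 30 min after ONE-Glo addition. Before that, ERR cells at 2,000 per well had rested 6 h at 37 C/5% CO2 and then received pin-tooled compounds in DMSO for 18 h at 37 C.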
# [6] = qHTS assay to identify small molecule agonists of the estrogen related receptor (ERR) signaling pathway from Tox21 library (AID 1224849; calls by dose curve; further: nearly all actives have a fitted effect of over 15% in size); details: ERR reporter cell line, ONE-Glo luciferase, 18 h
# Procedure, shortened: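 Screening used an NTP-provided ERR luciferase cell line. Compounds in DMSO were added 6 h after seeding and left 18 h at 37 C before a 30 min ONE-Glo step and luminescence reading.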
# [7] = qHTS RealTime-Glo MT Cell Viability Assay in HepG2 cells - 24 hour (AID 1224867); further: nearly all actives have a fitted effect of over 50% in size
# Procedure, shortened: (§1)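 qHTS, HepG2, 600 cells/well, RealTime-Glo (NanoLuc + prosubstrate) added with cells; 5 h preincubation; DMSO compound addition; 37 C; luminescence at 0/8/16/24/32/40 h.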
# [8] = qHTS RealTime-Glo MT Cell Viability Assay in HEK293 cells - 32 hour (AID 1224868); further: nearly all actives have a fitted effect of over 50% in size; further: potency means the concentration at half of the fitted maximal effect
# Procedure, shortened: (§2)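 Assay medium contained NanoLuc luciferase plus cell-permeant prosubstrate, added with HEK293 cells at 600 cells/well. After 5 h at 37 C/5% CO2 compounds were added; plates stayed at 37 C for 40 h with serial luminescence reads.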
# [9] = A CellTox Green Cytotoxicity Assay to monitor cytotoxicity in HEK293 cells - 0 hour (AID 1224869); further: nearly all actives have a fitted effect of over 50% in size
# Procedure, shortened: (§3)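 Fluorescence intensity, read at 0, 8, 16, 24, 32 and 40 h of compound treatment, reflected dye binding to DNA of dead HEK293 cells; compounds (23 nL, DMSO) were added 5 h after plating cells with reagent.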
# [10] = qHTS RealTime-Glo MT Cell Viability Assay in HepG2 cells - 40 hour (AID 1224870); further: nearly all actives have a fitted effect of over 50% in size
# Procedure, shortened: (§4)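 Real-time viability: cells seeded at 600 per well together with NanoLuc and cell-permeant prosubstrate, compounds added after 5 h incubation. Luminescence tracked at 0, 8, 16, 24, 32 and 40 h of exposure.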
# [11] = A CellTox Green Cytotoxicity Assay to monitor cytotoxicity in HEK293 cells - 40 hour (AID 1224871); further: nearly all actives have a fitted effect of over 45% in size; further: potency means the concentration at half of the fitted maximal effect
# Procedure, shortened: as §3
# [12] = qHTS RealTime-Glo MT Cell Viability Assay in HEK293 cells - 16 hour (AID 1224872)
# Procedure, shortened: as §2
# [13] = qHTS RealTime-Glo MT Cell Viability Assay in HepG2 cells - 8 hour (AID 1224873); further: nearly all actives have a fitted effect of over 55% in size
# Procedure, shortened: as §4
# [14] = qHTS RealTime-Glo MT Cell Viability Assay in HEK293 cells - 40 hour (AID 1224874); details: RealTime-Glo luminescence; max response: stronger effect = lower value; further: nearly all actives have a fitted effect of over 50% in size; further: potency means the concentration at half of the fitted maximal effect
# Procedure, shortened: (§5)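 Viable HEK293 cells reduce a cell-permeant prosubstrate; the product diffuses out and is consumed by NanoLuc in the medium to give light. Compounds went in after a 5 h incubation and plates were read over the treatment course.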
# [15] = A CellTox Green Cytotoxicity Assay to monitor cytotoxicity in HEK293 cells - 24 hour (AID 1224875); further: nearly all actives have a fitted effect of over 45% in size
# Procedure, shortened: as §3
# [16] = A CellTox Green Cytotoxicity Assay to monitor cytotoxicity in HepG2 cells - 16 hour (AID 1224876); further: nearly all actives have a fitted effect of over 45% in size; further: potency means the concentration at half of the fitted maximal effect
# Procedure, shortened: (§6)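 Using 1536-well format, dye-containing HepG2 suspension was seeded, allowed 5 h at 37 C/5% CO2, dosed by pintool with compounds, positive and negative controls, and imaged for fluorescence across 40 h.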
# [17] = qHTS RealTime-Glo MT Cell Viability Assay in HepG2 cells - 32 hour (AID 1224877); further: nearly all actives have a fitted effect of over 55% in size
# Procedure, shortened: as §1
# [18] = A CellTox Green Cytotoxicity Assay to monitor cytotoxicity in HepG2 cells - 24 hour (AID 1224878); further: nearly all actives have a fitted effect of over 45% in size; further: potency means the concentration at half of the fitted maximal effect
# Procedure, shortened: as §6
# [19] = A CellTox Green Cytotoxicity Assay to monitor cytotoxicity in HepG2 cells - 40 hour (AID 1224879); further: nearly all actives have a fitted effect of over 40% in size; further: potency means the concentration at half of the fitted maximal effect
# Procedure, shortened: as §6
# [20] = qHTS RealTime-Glo MT Cell Viability Assay in HEK293 cells - 0 hour (AID 1224880)
# Procedure, shortened: as §5
smiles,measurement,setting,value
O=c1oc(=O)c2cc3c(=O)oc(=O)c3cc12,Potency,[1],inactive
same,outcome,[2],inactive
same,Potency,[3],inactive
same,Potency,[4],inactive
same,Potency,[5],inactive
same,"activity change, positive = activation",[6]; at 92.4 µM (top of the series),1.24% (inactive) and 2.94% (inactive)
same,Potency,[7],inactive
same,Potency,[8],inactive
same,Potency,[9],inactive
same,Potency,[10],inactive
same,Potency,[11],inactive
same,Potency,[12],inactive
same,Potency,[13],inactive
same,max response,[14],5.31% (inactive) and 2.56% (inactive)
same,Potency,[15],inactive
same,Potency,[16],inactive
same,Potency,[17],inactive
same,Potency,[18],inactive
same,Potency,[19],inactive
same,Potency,[20],inactive
Clc1nc(Cl)c(Cl)c(Cl)c1Cl,Potency,[1],inactive
same,outcome,[2],inactive
same,Potency,[3],inactive
same,Potency,[4],inactive
same,Potency,[5],inactive
same,"activity change, positive = activation",[6]; at 92.4 µM (top of the series),4.58% (inactive) and 5.62% (inactive)
same,Potency,[7],inactive
same,Potency,[8],inactive
same,Potency,[9],inactive
same,Potency,[10],inactive
same,Potency,[11],43.9 µM (active) and inactive
same,Potency,[12],inactive
same,Potency,[13],inactive
same,max response,[14],1.46% (inactive) and 24.5% (inactive)
same,Potency,[15],inactive
same,Potency,[17],inactive
same,Potency,[18],inactive
same,Potency,[19],inactive
same,Potency,[20],inactive
O=CCCCC=O,Potency,[1],21.1 µM (active) and 19.5 µM (active)
same,outcome,[2],inactive
same,Potency,[3],inactive
same,Potency,[4],inactive
same,Potency,[5],inactive
same,"activity change, positive = activation",[6]; at 92.4 µM (top of the series),-0.881% (inactive) and -3.51% (inactive)
same,Potency,[7],inactive
same,Potency,[8],42.1 µM (active) and inactive
same,Potency,[9],inactive
same,Potency,[10],inactive
same,Potency,[11],inactive
same,Potency,[12],inactive
same,Potency,[13],inactive
same,Potency,[14],42.1 µM (active)
same,max response,[14],3.08% (inactive)
same,Potency,[15],inactive
same,Potency,[17],inactive
same,Potency,[20],inactive
c1ccc2cc(Nc3ccc(Nc4ccc5ccccc5c4)cc3)ccc2c1,Potency,[1],inactive
same,outcome,[2],inactive
same,Potency,[3],inactive
same,Potency,[4],inactive
same,Potency,[5],inactive
same,"activity change, positive = activation",[6]; at 92.4 µM (top of the series),1.47% (inactive) and 5.2% (inactive)
same,Potency,[7],inactive
same,Potency,[8],inactive
same,Potency,[9],inactive
same,Potency,[10],inactive
same,Potency,[11],inactive
same,Potency,[12],inactive
same,Potency,[13],inactive
same,max response,[14],5.1% (inactive) and 1.69% (inactive)
same,Potency,[15],inactive
same,Potency,[16],inactive
same,Potency,[17],inactive
same,Potency,[18],inactive
same,Potency,[19],inactive and 12.3 µM (active)
same,Potency,[20],inactive
CCC(C)c1ccccc1O (stereo not drawn),Potency,[1],inactive
same,outcome,[2],inactive
same,Potency,[3],inactive
same,Potency,[4],inactive
same,Potency,[5],inactive
same,"activity change, positive = activation",[6]; at 92.4 µM (top of the series),-6.99% (inactive) and 2.48% (inactive)
same,Potency,[7],inactive
same,Potency,[8],inactive
same,Potency,[9],inactive
same,Potency,[10],inactive
same,Potency,[11],34.4 µM (active)
same,Potency,[12],inactive
same,Potency,[13],inactive
same,max response,[14],-13% (inactive) and 2.84% (inactive)
same,Potency,[16],inactive
same,Potency,[17],inactive
same,Potency,[18],inactive
same,Potency,[19],48.6 µM (active)
C/C=C/C(=O)O,Potency,[1],inactive
same,outcome,[2],inactive
same,Potency,[3],inactive
same,Potency,[4],inactive
same,Potency,[5],inactive
same,"activity change, positive = activation",[6]; at 92.4 µM (top of the series),7.56% (inactive) and 0.71% (inactive)
same,Potency,[7],inactive
same,Potency,[8],inactive
same,Potency,[9],inactive
same,Potency,[10],inactive
same,Potency,[12],inactive
same,Potency,[13],inactive
same,max response,[14],2.91% (inactive) and 4.68% (inactive)
same,Potency,[15],inactive
same,Potency,[17],inactive
same,Potency,[18],inactive
same,Potency,[19],inactive
same,Potency,[20],inactive
O=CCc1ccccc1,Potency,[1],inactive
same,outcome,[2],inactive
same,Potency,[3],inactive
same,Potency,[4],inactive
same,Potency,[7],inactive
same,Potency,[8],inactive
same,Potency,[9],inactive
same,Potency,[10],inactive
same,Potency,[11],inactive
same,Potency,[12],inactive
same,Potency,[13],inactive
same,max response,[14],1.86% (inactive) and -0.86% (inactive)
same,Potency,[15],inactive
same,Potency,[16],inactive
same,Potency,[17],inactive
same,Potency,[18],inactive
same,Potency,[19],inactive
NC=O,Potency,[1],inactive
same,outcome,[2],inactive
same,Potency,[3],inactive
same,Potency,[4],inactive
same,Potency,[5],inactive
same,"activity change, positive = activation",[6]; at 92.4 µM (top of the series),6.78% (inactive) and -1.46% (inactive)
same,Potency,[7],inactive
same,Potency,[8],inactive
same,Potency,[9],inactive
same,Potency,[10],inactive
same,Potency,[12],inactive
same,Potency,[13],inactive
same,max response,[14],-1.02% (inactive) and -20.4% (inactive)
same,Potency,[15],inactive
same,Potency,[16],inactive
same,Potency,[17],inactive
same,Potency,[18],inactive
same,Potency,[19],inactive
same,Potency,[20],inactive
CCC(C)CO (stereo not drawn),Potency,[1],inactive
same,outcome,[2],inactive
same,Potency,[3],inactive
same,Potency,[4],inactive
same,Potency,[5],inactive
same,"activity change, positive = activation",[6]; at 92.4 µM (top of the series),1.13% (inactive) and -5.81% (inactive)
same,Potency,[7],inactive
same,Potency,[8],inactive and 24.5 µM (active)
same,Potency,[9],inactive
same,Potency,[10],inactive
same,Potency,[11],inactive
same,Potency,[12],inactive
same,Potency,[13],inactive
same,Potency,[14],24.5 µM (active)
same,max response,[14],4.66% (inactive)
same,Potency,[15],inactive
same,Potency,[16],inactive and 38.9 µM (active)
same,Potency,[17],inactive
same,Potency,[18],inactive and 43.6 µM (active)
same,Potency,[19],inactive and 43.6 µM (active)
O=C(/C=C/c1ccccc1)OCc1ccccc1,Potency,[1],inactive
same,outcome,[2],inactive
same,Potency,[3],inactive
same,Potency,[4],inactive
same,Potency,[5],inactive
same,"activity change, positive = activation",[6]; at 42.5 µM (top of the series),33.8% (active)
same,"activity change, positive = activation",[6]; at 92.4 µM (top of the series),36.2% (active)
same,Potency,[7],inactive
same,Potency,[8],inactive
same,Potency,[9],inactive
same,Potency,[10],inactive
same,Potency,[12],inactive
same,Potency,[13],inactive
same,max response,[14],1.15% (inactive) and -0.532% (inactive)
same,Potency,[15],inactive
same,Potency,[17],inactive
same,Potency,[18],inactive
same,Potency,[19],inactive
same,Potency,[20],inactive
